rTrxR1 inhibitor – blocks rat thioredoxin reductase 1; O89049; recombinant rTrxR1, NADPH fluorescence consumption, selenite substrate; Potency, µM (titrated, usually from 114 µM), actives largely listed as inhibitors; actives 1% (n = 390,000); AID 588453; further: nearly all actives have a fitted effect of over 65% in size
Target sequence (O89049 whole entry, looked up): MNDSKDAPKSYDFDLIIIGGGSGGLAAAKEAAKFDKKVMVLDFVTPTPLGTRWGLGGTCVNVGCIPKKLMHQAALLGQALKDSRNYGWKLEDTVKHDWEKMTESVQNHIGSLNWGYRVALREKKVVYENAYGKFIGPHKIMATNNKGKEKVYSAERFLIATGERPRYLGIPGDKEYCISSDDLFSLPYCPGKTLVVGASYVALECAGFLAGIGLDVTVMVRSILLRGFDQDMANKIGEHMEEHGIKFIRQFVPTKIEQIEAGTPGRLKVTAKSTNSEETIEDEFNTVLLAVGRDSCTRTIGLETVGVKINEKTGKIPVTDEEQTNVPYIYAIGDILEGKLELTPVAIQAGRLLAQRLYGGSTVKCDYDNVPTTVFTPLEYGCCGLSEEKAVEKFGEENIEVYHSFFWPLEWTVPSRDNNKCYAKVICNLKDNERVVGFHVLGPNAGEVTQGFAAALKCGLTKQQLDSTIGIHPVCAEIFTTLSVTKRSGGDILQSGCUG
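Rat TrxR1 (90 nM in the dispensed reagent) was pre-reduced with 400 uM NADPH for 5 min at room temperature, then incubated with compound for 15 min. After 400 uM selenite was added, NADPH fluorescence (Ex 340/Em 450 nm) was followed for 8 min.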
mIDH1 inhibitor – blocks human mutant IDH1 R132H enzyme; Potency, µM (doses to about 76.6 µM), usual class: inhibitors; actives 0.093% (n = 390,000); IDH1-R132H enzyme, NADPH consumption, diaphorase/resazurin fluorescence; O75874; further: nearly all actives have a fitted effect of over 65% in size
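IDH1-R132H (0.5 ug/mL) preincubated 30 min with compound, then NADPH (0.016 mM) and alpha-KG (2 mM) added; 80 min at RT, pH 7.5. Remaining NADPH coupled via diaphorase/resazurin to fluorescence (540/590 nm); concentration-response curves normalized to no-enzyme control.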
TrxR1 substrate – rat thioredoxin reductase 1 substrate activity | O89049 | purified TrxR1 substrate turnover, NADPH consumption readout | Potency, µM (doses to about 114 µM) | actives 0.01% (n = 390,000) | AID 588456; further: nearly all actives have a fitted effect of over 50% in size
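Rat TrxR1, dispensed at 90 nM, was prereduced with 400 uM NADPH (final) for 5 min at ~22 deg C, then incubated with compound 15 min before 400 uM selenite. A first-read NADPH fluorescence drop versus no-compound background flagged substrates.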
Nrf2 block – Nrf2 pathway inhibition; A549 ARE-Fluc reporter, luciferase luminescence, 18-24 h; Potency, µM (titrated, usually from 46 µM), usual class: inhibitors; actives 2.1% (n = 360,000); further: nearly all actives have a fitted effect of over 60% in size
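Nrf2 activity is the BugLite luminescence, read 15 min after reagent at room temperature, following CellTiter-Fluor cytotoxicity readout (30 min, 37C). Compound titrations were applied for 18-24 h to 5000 A549 ARE_Fluc cells/well in 5% FBS OPTI-MEM.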
Mito fusion act – blocks mitochondrial division or promotes mitochondrial fusion | Potency, µM (titrated, usually from 46.1 µM), actives largely listed as activators | actives 0.23% (n = 320,000) | AID 485298 | S. cerevisiae fusion-defective mutant growth rescue, CellTiterGlo 48 h; further: nearly all actives have a fitted effect of over 45% in size
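S. cerevisiae fusion-defective temperature-sensitive mutants (e.g. fzo1-1, mgm1-5) grown 48 h at 37C in YPEG (ethanol/glycerol non-fermentable) medium with 23 nl compound per well; growth rescue read as CellTiterGlo luminescence.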
A549 viability – counter-screen for Nrf2 inhibitors: cytotoxicity in A549 cells; A549 ARE-Fluc cells, CellTiter-Fluor viability, 18-24 h; Potency, µM (titrated, usually from 46 µM), most hits filed as inhibitors; actives 0.16% (n = 390,000)
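A549 ARE-Fluc cells in 5% FBS OPTI-MEM, 5000 cells/well, rested 2 h then exposed to compounds in concentration-response for 18-24 h at 37 °C. Viability by CellTiter-Fluor fluorescence (Ex 405/Em 525) after 30 min; luciferase luminescence (BugLite, 15 min, RT) read afterwards.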
Large screens that a line does not name were inactive. The list is not random: actives were taken first. Their share in the collection is about 3.1%. The call rests on the fitted dose curve; in most records, active means well fitted curve in the direction sought with a large enough effect; inconclusive means small, poorly fitted or top-dose-only effect, or another doubt; inactive means no such curve, though single readings can be large; an effect the other way counts as inactive or inconclusive.

CN(c1ccc(F)cc1)S(=O)(=O)c1ccc(Cl)c(C(=O)Nc2ccncc2)c1	Nrf2 block 18µM
COc1cc(/C=C/C(=O)c2ccc([N+](=O)[O-])o2)ccc1O	rTrxR1 inhibitor 7.94µM, A549 viability inconclusive
CCOC(=O)c1ccc(N2C(=O)c3n[nH]c(-c4ccco4)c3C2c2ccccc2OC)cc1 (centres undefined)	Nrf2 block 26µM (no result: Mito fusion act)
CN1CCN(Cc2c(O)ccc3cc(Br)ccc23)CC1	rTrxR1 inhibitor 35µM
COc1ccc(C(C2C(=O)CC(C)(C)CC2=O)C2C(=O)CC(C)(C)CC2=O)cc1CO	rTrxR1 inhibitor 8.9µM
COC(=O)c1c(NC(NC(=O)C(C)C)C(Cl)(Cl)Cl)sc2c1CCC2 (centres undefined)	Nrf2 block 18µM
Cc1cc([N+](=O)[O-])nn1CC(=O)c1ccccc1	none
Cc1nn(CCCC(=O)Nc2cccc(F)c2)c(=O)c2c1sc1ccccc12	Nrf2 block 2.6µM (no result: Mito fusion act)
Cc1ccc(C)n1-c1c(C(=O)NCCC(C)C)sc2ncccc12	none (no result: Nrf2 block, Mito fusion act)
O=C(Nc1ccc(N2CCN(C(=O)c3ccco3)CC2)cc1)c1cc(Br)ccc1Cl	Nrf2 block 23µM, Mito fusion act inconclusive
Fc1ccc(CN2CCN(c3ncnc4scc(-c5ccccc5)c34)CC2)cc1	Nrf2 block 23µM
O=C(COC(=O)c1ccc2[nH]c3c(c2c1)CCCC3)Nc1ccccc1Cl	Nrf2 block inconclusive
CC(=O)c1cccc(NC(=O)CSc2ccc(-c3sc(C)nc3C)nn2)c1	none
C=CC[C@@H](Cc1ccc(F)cc1)C(=O)OC[C@H]1CCCN1C(=O)[C@H](CC=C)CC(=O)N[C@H](CO)Cc1ccccc1	Nrf2 block 23µM, A549 viability inconclusive (no result: Mito fusion act)
CCOc1ccccc1NC(=O)Cn1c(=O)n(-c2ccc(C)c(C)c2)c(=O)c2oc3ccccc3c21	none (no result: Mito fusion act)
COC(=O)c1cc(NC(=O)CCc2c(C)nc3cc(-c4ccccc4)nn3c2C)cc(C(=O)OC)c1	none (no result: Mito fusion act)
Nc1ccc2c(c1)C(=O)c1ccccc1-2	none (no result: Mito fusion act)
Cc1ccccc1Cn1nc(C)c(NC(=O)c2cc(CC(C)C)on2)c1C	Nrf2 block inconclusive
O=S(=O)(CCN1CCN(C(c2ccccc2)c2ccccc2)CC1)C(F)(F)F	rTrxR1 inhibitor 1.58µM, Nrf2 block inconclusive
CCCCCCCCCCCCCCCC[n+]1ccc(/C=C/c2c(C)[nH]c3ccccc23)cc1	none (no result: mIDH1 inhibitor, Nrf2 block, Mito fusion act, A549 viability)
COc1ccc(C(=O)NC(=S)NNC(=O)[C@H]2C[C@@H]2c2ccccc2)cc1OC	Nrf2 block 16µM
CCOc1ccc(CNC(=O)c2sc3nc(C)cc(C)c3c2-n2cccc2)cc1	Nrf2 block inconclusive (no result: Mito fusion act)
CC(C)Nc1ncnc2ccc(Br)cc12	Nrf2 block 10µM
C1=C(c2ccccc2)Nc2nnnn2C1	rTrxR1 inhibitor 79µM
N#Cc1ccc(C(=O)Nc2ccn(-c3ccccc3)n2)cc1	Nrf2 block 23.1µM
O=C(NC1(C(F)(F)F)NC(=O)N(CCc2ccccc2)C1=O)c1ccccc1F (centres undefined)	none (no result: Mito fusion act)
CC1(C)CC(=O)C(C(c2ccc(Br)cc2)C2C(=O)CC(C)(C)CC2=O)C(=O)C1	rTrxR1 inhibitor 7.9µM
Cc1ccc(CCNC(=O)Cn2ncc3c(=O)oc4ccccc4c32)cc1	none (no result: Mito fusion act)
Cc1onc(-c2ccccc2)c1C(=O)OCC(=O)Nc1ccc(OC(F)(F)F)cc1	Nrf2 block 23µM
O=C(Nc1ccc(N2CCN(C(=O)c3ccco3)CC2)cc1)c1ccc2c(c1)OCO2	none

Screens: PubChem BioAssay, National Center for Advancing Translational Sciences (NCATS)
